“And” between values parts separate entries of the source, which are not always exact repeats. Identical values can stand only once. ± gives the standard deviation of the averaged measurements.
Key:
Details in all cases: concentration: 10 µM; 24 h
[1] = system: HCC1569; assay: cell number relative to DMSO (% of DMSO); higher = more cells (less growth inhibition / toxicity)
Outline: (§1)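 After 24 h at 37 °C with compounds at 10 µM, in triplicate, HCC1569 and TDF cells were fixed with 3.7% formaldehyde. Immunostaining used a rabbit anti-H1.0 antibody and an AlexaFluor 647 secondary, with DAPI, and six fields per well were imaged at ×10. H1.0 nuclear intensity or cell number is presented as percent of the plate control, from the median of replicates, with HCC1569 values smoothed for positional effects.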

[2] = system: TDF; assay: as above
Outline: as §1

[3] = system: TDF; assay: H1.0 immunofluorescence intensity relative to DMSO (% of DMSO); higher = stronger H1.0 induction, active = 120 or more
Outline: as §1

[4] = system: HCC1569; assay: H1.0 immunofluorescence intensity relative to DMSO (% of DMSO); higher = stronger H1.0 induction, active = 140 or more
Outline: as §1
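Throughout, for H1.0 immunofluorescence intensity relative to DMSO: TDF is a line of transformed human dermal fibroblasts of mesenchymal origin.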
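Throughout, for cell number relative to DMSO: TDF denotes transformed human dermal fibroblasts of mesenchymal origin.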

Compound | cell number [1] | cell number [2] | H1.0 immunofluorescence intensity [3] | H1.0 immunofluorescence intensity [4]
CCCCC(=O)N(Cc1ccc(-c2ccccc2-c2nn[nH]n2)cc1)[C@H](C(=O)O)C(C)C | 98.8 | 112 | 93.7 (inactive) | 100 (inactive)
O=c1cc(-c2ccc(O)c(O)c2)oc2cc(O)c(C3OC(CO)C(O)C(O)C3O)c(O)c12 (stereo unspecified) [Homoorientin] | 101 | 96.2 | 100 (inactive) | 90.4 (inactive)
COc1ccccc1CNCCCCCCNCCCCCCCCNCCCCCCNCc1ccccc1OC.Cl.Cl.Cl.Cl [Methoctramine tetrahydrochloride] | 104 | 87.6 | 103 (inactive) | 98 (inactive)
O=C(O)c1ccc(-c2c[nH]c3ncc(-c4ccccc4)cc23)cc1C1CCCC1 | 71.1 and 70.9 | 69.4 and 71.3 | 95.6 (inactive) and 106 (inactive) | 152 (active) and 146 (active)
CCCCCC=CCC=CC=CC=CCC(=O)CCCC(=O)O [5-Ketoeicosatetraenoic acid] | 99.9 | 95.5 | 98.1 (inactive) | 96.5 (inactive)
COc1ccc(C(=O)Nc2sc3c(c2C(N)=O)CCCC3)cc1OC | 98.8 | 109 | 94.4 (inactive) | 121 (inactive)
NC(Cc1ccc(Cl)cc1)C(=O)O (racemic) | 101 | 106 | 88.6 (inactive) | 87.6 (inactive)
CN(C)NN=C1N=CN=C1C(N)=O [Dacarbazine] | 102 | 102 | 97.8 (inactive) | 101 (inactive)
CCCCCC(O)C=CC=CCC=CC=CC(O)CCCC(=O)O (stereo unspecified) | 115 | 98.1 | 101 (inactive) | 86.5 (inactive)
O[C@@H]1[C@@H](O)[C@H](OC/C=C/c2ccccc2)O[C@H](CO[C@@H]2OC[C@H](O)[C@H](O)[C@H]2O)[C@H]1O | 97 | 103 | 100 (inactive) | 90.3 (inactive)
CC12CCC3c4ccc(O)cc4CCC3C1CC(O)C2O (stereo unspecified) [Estriol] | 98.5 | 97.8 | 101 (inactive) | 113 (inactive)
CCCCCN(C)CCC(O)(P(=O)(O)O)P(=O)(O)O [Ibandronate] | 103 | 100 | 98.4 (inactive) | 97.2 (inactive)
CC(=O)CCCCn1c(=O)c2c(ncn2C)n(C)c1=O [Pentoxifylline] | 103 ± 4.1 | 106 ± 5.2 | 92.8 (inactive) | 105 (inactive)
O.O.O=c1c(O)c(-c2ccc(O)c(O)c2)oc2cc(O)cc(O)c12 | 90.7 | 89.7 | 101 (inactive) | 116 (inactive)
CCOC(=O)C=C(C)C=CC=C(C)C=Cc1c(C)cc(OC)c(C)c1C [Etretinate] | 104 | 97.6 | 101 (inactive) | 115 (inactive)
CCCCCC=CCC=CCCCCCCCC(=O)NCC(=O)O [N-Linoleoylglycine] | 105 | 101 | 96.8 (inactive) | 103 (inactive)
CCCCCC(O)C=CC1C(=O)C=CC1CC=CCCCC(=O)O (stereo unspecified) [Prostaglandin J2] | 99.8 | 99.5 | 89.3 (inactive) | 100 (inactive)
CNC(C)C1CCC(N)C(OC2C(N)CC(N)C(OC3OCC(C)(O)C(NC)C3O)C2O)O1 (stereo unspecified) [Gentamycin] | 100 | 95.4 | 95 (inactive) | 117 (inactive)
CCCS(=O)c1ccc2nc(NC(=O)OC)[nH]c2c1 (stereo unspecified) [Ricobendazole] | 98.4 | 81.6 | 114 (inactive) | 109 (inactive)
O=P(O)(O)C(Cl)(Cl)P(=O)(O)O [Clodronic acid] | 101 | 103 | 88.3 (inactive) | 102 (inactive)
Br.Oc1ccc(C2CNCCc3c2cc(O)c(O)c3Cl)cc1 (stereo unspecified) [Fenoldopam bromide] | 103 | 100 | 86.4 (inactive) | 99.2 (inactive)
O=c1cc(-c2cccc3c2Sc2ccccc2S3)oc(N2CCOCC2)c1 [ATM Kinase Inhibitor] | 89.5 | 109 | 98.4 (inactive) | 113 (inactive)
O=C1NCCc2[nH]c(-c3ccncc3)cc21 [Cdc7/Cdk9 Inhibitor] | 58.9 | 35.3 | 111 (inactive) | 115 (inactive)
NC(CO)C(=O)NNCc1ccc(O)c(O)c1O (stereo unspecified) [Benserazide] | 95.2 | 82 | 101 (inactive) | 97.6 (inactive)

— the supplement of paper PMC7156485
